Experiment [1] concerns the target Transcription factor E2F1 (Homo sapiens) (UniProt Q01094). As to the kind of experiment: ATG_E2F_CIS: Attagene CIS-FACTORIAL HepG2 Assay for human E2F Transcription Factor 1 (AID 2282935). Conditions: HepG2 Attagene cis-reporter, E2F reporter RNA transcripts; actives raise or lower the signal. The method, boiled down: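 First, HepG2 cells were transfected with reporter transcription units. Next, they were dosed for 24 h. Then RNA was isolated, converted to cDNA, PCR-amplified, FAM-labeled, HpaI-digested and analyzed by capillary electrophoresis.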

The nature of experiment [2]: ATG_E_Box_CIS: Attagene CIS-FACTORIAL HepG2 Assay for human Enhancer Box (E-box) (AID 2282936). Conditions: HepG2 E-box cis-reporter transcription, actives raise or lower the signal. The method, boiled down:
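Endogenous transcription factor activity was sensed in human HepG2 liver cells through transfected cis-promoter reporter units. After 24 h of dosing, total RNA was reverse-transcribed and reporter cDNA resolved by capillary electrophoresis.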

The nature of experiment [3]: ATG_M_61_CIS: Attagene CIS-FACTORIAL HepG2 Assay for M61 Transcription Factor (Internal Marker) (AID 2282937). Conditions: HepG2 Attagene CIS-FACTORIAL M61 internal marker reporter; actives raise or lower the signal. The gist of the method:
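Endogenous transcription factor activity in HepG2 is read through transiently transfected cis-element reporter units. After 24 h dosing, RNA undergoes reverse transcription, PCR and primer extension with 6-FAM before capillary electrophoresis; DMSO-referenced bidirectional fit.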

Experiment [4] in a line: ATG_EGR_CIS: Attagene CIS-FACTORIAL HepG2 Assay for human Early Growth Response 1 (EGR1) (AID 2282938). Conditions: HepG2 Attagene CIS-FACTORIAL EGR reporter mRNA; actives raise or lower the signal. The gist of the method:
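Activity is taken as induction or loss of reporter mRNA versus DMSO, fitted bidirectionally. Transcripts from cis-regulated reporter units in transiently transfected HepG2 were measured after 24 h by RT-PCR with capillary electrophoresis.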

A short description of experiment [5]: ATG_M_19_CIS: Attagene CIS-FACTORIAL HepG2 Assay for M19 Transcription Factor (Internal Marker) (AID 2282939). Conditions: HepG2 Attagene CIS-FACTORIAL M19 internal marker reporter; actives raise or lower the signal. The method, boiled down: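 Internal marker readout, fitted in both directions against DMSO, from HepG2 cells carrying transfected cis-element reporter constructs; RT-PCR and capillary electrophoresis of reporter mRNA after 24 h exposure.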

A short description of experiment [6]: ATG_ERE_CIS: Attagene CIS-FACTORIAL HepG2 Assay for Estrogen Response Element (ERE) (AID 2282940). Conditions: HepG2 ERE cis-reporter, Attagene RNA transcript; actives raise or lower the signal. The gist of the method: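 After 24 h compound treatment, RNA from transfected HepG2 cells was reverse-transcribed, reporter cDNA PCR-amplified, FAM-labelled, HpaI-cut and resolved by capillary electrophoresis. ERE-driven cis reporter transcripts reflect endogenous factors; gain or loss scored against DMSO.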

Experiment [7] is described as follows: ATG_Ets_CIS: Attagene CIS-FACTORIAL HepG2 Assay for human Erythroblast Transformation Specific (ETS) (AID 2282941). Conditions: HepG2 ETS cis-reporter transcription, actives raise or lower the signal. The method, boiled down: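 Multiplexed reporter transcript profiling: HepG2, 24 h treatment, total RNA to cDNA, PCR, 6-FAM labelling, HpaI cut, capillary electrophoresis. Gain- or loss-of-signal fitted against DMSO.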

The target of experiment [8] is Hepatocyte nuclear factor 3-beta (Homo sapiens) (UniProt Q9Y261). As to the kind of experiment: ATG_FoxA2_CIS: Attagene CIS-FACTORIAL HepG2 Assay for human Forkhead box A2 (FOXA2) (AID 2282942). Conditions: HepG2 cis-reporter transcription factor activity, 24 h; actives raise or lower the signal. The gist of the method:
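Reporter transcript induction is measured by fluorescence after capillary electrophoresis of RT-PCR products from HepG2 cells exposed 24 h. Cis-regulated reporter units report endogenous factor activity; curves fitted both directions against DMSO.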

Experiment [9] in a line: ATG_FoxO_CIS: Attagene CIS-FACTORIAL HepG2 Assay for human Forkhead box O (FoxO) (AID 2282943). Conditions: HepG2 Attagene cis-reporter, FoxO element, mRNA; actives raise or lower the signal. The method, boiled down: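 Values reflect reporter mRNA induction or loss in HepG2 cells 24 h post-dosing, fitted bidirectionally with DMSO as negative control and baseline. Detection used RT-PCR and fluorescence capillary electrophoresis.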

The nature of experiment [10]: ATG_GATA_CIS: Attagene CIS-FACTORIAL HepG2 Assay for human GATA Binding Protein (AID 2282944). Conditions: HepG2 GATA cis-element reporter, Attagene multiplex mRNA; actives raise or lower the signal. The gist of the method: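 Reporter transcripts from a GATA cis-regulated unit, among multiplexed reporters in transfected HepG2 cells, were measured by RT-PCR with capillary electrophoresis after 24 h dosing. Induction or loss scored relative to DMSO.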

Experiment [11] is described as follows: ATG_GLI_CIS: Attagene CIS-FACTORIAL HepG2 Assay for human Zinc Finger Protein GLI1 (AID 2282945). Conditions: HepG2, Attagene cis-factorial reporter mRNA, GLI element; actives raise or lower the signal. The gist of the method:
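HepG2 cells transiently transfected with cis-promoter multiplexed reporter units report endogenous transcription factor activity. After 24 h chemical exposure, reporter mRNA was quantified by RT-PCR, 6-FAM labelling, HpaI digestion and capillary electrophoresis, with bidirectional fitting against DMSO.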

The nature of experiment [12]: ATG_ISRE_CIS: Attagene CIS-FACTORIAL HepG2 Assay for human Interferon Regulatory Factor 1 (IRF1) binding to an Interferon-Stimulated Response Element (ISRE) (AID 2282948). Conditions: HepG2 ISRE cis-reporter (Attagene), mRNA transcription readout; actives raise or lower the signal. The gist of the method:
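Signal reflects induction or loss of ISRE-linked reporter mRNA in transiently transfected HepG2 cells after a 24 h treatment, detected by fluorescent RT-PCR fragments on capillary electrophoresis and normalised to DMSO.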

The nature of experiment [13]: ATG_M_32_CIS: Attagene CIS-FACTORIAL HepG2 Assay for M32 Transcription Factor (Internal Marker) (AID 2282949).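 Also: background control marker of the multiplexed CIS panel rather than a real target.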 Conditions: HepG2 Attagene cis-factorial M32 reporter, mRNA; actives raise or lower the signal. The gist of the method: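 HepG2 human liver cells transiently transfected with cis-promoter-driven multiple reporter transcription units, dosed 24 h. Reporter mRNA quantified by RT-PCR, FAM-labelled primer extension, HpaI digest and capillary electrophoresis; bidirectional fit versus DMSO baseline.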

Experiment [14] can be described thus: ATG_M_06_CIS: Attagene CIS-FACTORIAL HepG2 Assay for M06 Transcription Factor (Internal Marker) (AID 2282950). Conditions: HepG2 Attagene CIS-FACTORIAL M06 internal marker reporter; actives raise or lower the signal. The gist of the method:
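Serves as a background control readout. Transfected HepG2 exposed to compounds for 24 h, then reporter transcripts quantified by fluorescent RT-PCR and capillary electrophoresis. Both directions fitted against DMSO baseline.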

The target of experiment [15] is Hypoxia-inducible factor 1-alpha (Homo sapiens) (UniProt Q16665). As to the kind of experiment: ATG_HIF1a_CIS: Attagene CIS-FACTORIAL HepG2 Assay for human Hypoxia Inducible Factor 1 (HIF1A) (AID 2282951). Conditions: HepG2 Attagene cis-factorial HIF1a reporter transcription; actives raise or lower the signal. The method, boiled down:
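Fluorescence intensity of capillary-separated, 6-FAM-labelled reporter amplicons gives mRNA induction in HepG2 cells carrying transfected cis-promoter reporter units; cells exposed 24 h, responses fitted up or down from DMSO.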

Experiment [16] concerns the target Hepatocyte nuclear factor 6 (Homo sapiens) (UniProt Q9UBC0). Nature of the experiment: ATG_HNF6_CIS: Attagene CIS-FACTORIAL HepG2 Assay for human Hepatocyte Nuclear Factor 6 (HNF6) (AID 2282952). Conditions: HepG2 Attagene cis-factorial HNF6 reporter transcription; actives raise or lower the signal. The gist of the method: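 Endogenous factor activity read in transiently transfected HepG2 via promoter-regulated reporter transcripts. RNA harvested 24 h post-dosing, reverse-transcribed, PCR-amplified, FAM-labelled, HpaI-digested and resolved by capillary electrophoresis; fitted in both directions against DMSO.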

Experiment [17] has as its target Heat shock factor protein 1 (Homo sapiens) (UniProt Q00613). Nature of the experiment: ATG_HSE_CIS: Attagene CIS-FACTORIAL HepG2 Assay for human Heat Shock Transcription Factor 1 (HSE) (AID 2282953). Conditions: HepG2 HSE cis-reporter, Attagene RNA transcription; actives raise or lower the signal. The method, boiled down: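 Endogenous transcription factor activity in transiently transfected HepG2, read as reporter mRNA by RT-PCR with fluorescent capillary electrophoresis after 24 h. Gain or loss of signal fitted versus DMSO baseline.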

A short description of experiment [18]: ATG_MRE_CIS: Attagene CIS-FACTORIAL HepG2 Assay for human Metal Responsive Element (MRE) (AID 2282954). Conditions: HepG2 MRE cis-reporter transcription, Attagene multiplex; actives raise or lower the signal. The gist of the method: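 Cells were transfected with cis-promoter reporter transcription units, then dosed for 24 h. RNA was reverse-transcribed, amplified, fluorescently labelled and resolved by capillary electrophoresis, and activity was fitted in both directions relative to DMSO.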

Experiment [19] can be described thus: ATG_GRE_CIS: Attagene CIS-FACTORIAL HepG2 Assay for human Glucocorticoid Response Elements (GRE) (AID 2282947). Conditions: HepG2 GRE cis-reporter, Attagene multiplex mRNA; actives raise or lower the signal. The method, boiled down: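 Cells (HepG2) bearing transfected cis-promoter reporter transcription units were treated with chemical for 24 hours. Reporter mRNA was measured via RT-PCR with capillary electrophoresis, and activity was fitted in both directions relative to DMSO.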

The target in experiment [20] is Bile acid receptor (Homo sapiens) (UniProt Q96RI1). As to the kind of experiment: ATG_IR1_CIS: Attagene CIS-FACTORIAL HepG2 Assay for human Nuclear Receptor Subfamily 1 Group H Member 4 (NR1H4), IR1 submotif (AID 2282946). Conditions: IR1 reporter transcription, actives raise or lower the signal. The method, boiled down:
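Readout: reporter transcript levels by RT-PCR with fluorescent capillary electrophoresis, from HepG2 cells transiently transfected with multiplexed cis-regulated reporters and dosed 24 h. Gain- or loss-of-signal fitted versus DMSO negative control.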

Calls of active or inactive are those of the source. The calls were made as follows: active = hit-call score of the fitted dose curve at least 0.9, where 1 is the maximum; inactive = score below 0.9.

Sequence of Hypoxia-inducible factor 1-alpha (Homo sapiens) (Q16665 whole entry, looked up): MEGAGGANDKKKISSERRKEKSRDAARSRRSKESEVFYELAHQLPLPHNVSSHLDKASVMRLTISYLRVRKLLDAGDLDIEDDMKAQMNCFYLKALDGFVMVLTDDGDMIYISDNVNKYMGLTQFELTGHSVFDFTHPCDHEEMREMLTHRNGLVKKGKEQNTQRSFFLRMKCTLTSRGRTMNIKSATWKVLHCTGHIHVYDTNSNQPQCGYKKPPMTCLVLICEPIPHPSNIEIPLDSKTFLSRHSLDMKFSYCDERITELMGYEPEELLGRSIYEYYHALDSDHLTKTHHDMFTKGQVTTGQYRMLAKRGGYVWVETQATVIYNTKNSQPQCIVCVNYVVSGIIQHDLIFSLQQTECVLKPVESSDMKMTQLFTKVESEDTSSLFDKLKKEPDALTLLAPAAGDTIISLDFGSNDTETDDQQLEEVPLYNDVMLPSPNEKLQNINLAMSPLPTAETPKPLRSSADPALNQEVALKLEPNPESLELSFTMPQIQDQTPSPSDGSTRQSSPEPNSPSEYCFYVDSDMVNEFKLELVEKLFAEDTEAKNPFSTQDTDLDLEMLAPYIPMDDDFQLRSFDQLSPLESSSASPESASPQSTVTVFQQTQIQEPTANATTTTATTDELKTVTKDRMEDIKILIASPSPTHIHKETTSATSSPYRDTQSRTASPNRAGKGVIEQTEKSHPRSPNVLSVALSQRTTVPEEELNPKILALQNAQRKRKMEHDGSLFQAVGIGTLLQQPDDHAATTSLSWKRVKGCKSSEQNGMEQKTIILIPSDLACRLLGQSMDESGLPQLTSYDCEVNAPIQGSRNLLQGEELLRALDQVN
Sequence of Heat shock factor protein 1 (Homo sapiens) (Q00613 whole entry, looked up): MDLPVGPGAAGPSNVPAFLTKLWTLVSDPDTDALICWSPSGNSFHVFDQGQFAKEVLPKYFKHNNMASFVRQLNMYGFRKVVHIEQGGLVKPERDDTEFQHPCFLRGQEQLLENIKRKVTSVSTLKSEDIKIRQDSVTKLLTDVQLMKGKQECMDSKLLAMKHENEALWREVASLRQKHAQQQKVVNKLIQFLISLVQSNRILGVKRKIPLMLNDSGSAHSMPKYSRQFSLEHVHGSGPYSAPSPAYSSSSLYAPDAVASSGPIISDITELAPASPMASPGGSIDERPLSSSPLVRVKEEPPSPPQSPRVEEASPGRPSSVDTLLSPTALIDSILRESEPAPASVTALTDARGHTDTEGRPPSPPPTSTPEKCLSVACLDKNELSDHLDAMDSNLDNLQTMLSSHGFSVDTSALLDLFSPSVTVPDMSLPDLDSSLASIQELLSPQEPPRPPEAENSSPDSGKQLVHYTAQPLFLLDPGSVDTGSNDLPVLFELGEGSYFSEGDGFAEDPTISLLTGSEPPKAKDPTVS
Sequence of Transcription factor E2F1 (Homo sapiens) (Q01094 whole entry, looked up): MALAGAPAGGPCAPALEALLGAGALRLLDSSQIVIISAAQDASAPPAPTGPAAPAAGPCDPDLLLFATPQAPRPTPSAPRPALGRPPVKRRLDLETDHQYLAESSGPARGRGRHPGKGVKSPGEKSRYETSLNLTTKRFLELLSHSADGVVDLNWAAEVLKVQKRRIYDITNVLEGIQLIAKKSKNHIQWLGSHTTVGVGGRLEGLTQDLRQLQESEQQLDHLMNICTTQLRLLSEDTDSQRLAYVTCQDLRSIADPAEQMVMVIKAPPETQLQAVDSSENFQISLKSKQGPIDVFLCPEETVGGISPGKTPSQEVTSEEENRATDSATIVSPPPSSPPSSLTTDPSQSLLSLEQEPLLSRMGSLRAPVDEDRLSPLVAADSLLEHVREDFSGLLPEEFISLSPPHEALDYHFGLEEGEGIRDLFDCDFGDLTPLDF
Sequence of Hepatocyte nuclear factor 3-beta (Homo sapiens) (Q9Y261 whole entry, looked up): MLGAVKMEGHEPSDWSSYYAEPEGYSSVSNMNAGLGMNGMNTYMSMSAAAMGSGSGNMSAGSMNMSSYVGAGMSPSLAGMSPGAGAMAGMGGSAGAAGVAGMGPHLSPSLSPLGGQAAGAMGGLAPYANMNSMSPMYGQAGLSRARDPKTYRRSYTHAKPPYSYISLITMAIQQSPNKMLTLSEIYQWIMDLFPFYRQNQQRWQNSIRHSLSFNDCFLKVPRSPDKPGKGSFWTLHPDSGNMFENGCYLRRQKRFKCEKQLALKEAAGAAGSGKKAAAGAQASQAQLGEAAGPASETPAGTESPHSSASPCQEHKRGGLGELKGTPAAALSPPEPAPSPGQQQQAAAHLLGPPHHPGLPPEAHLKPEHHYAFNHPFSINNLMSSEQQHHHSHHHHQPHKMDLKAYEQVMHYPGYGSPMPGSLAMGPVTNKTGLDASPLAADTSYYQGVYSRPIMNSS
Sequence of Hepatocyte nuclear factor 6 (Homo sapiens) (Q9UBC0 whole entry, looked up): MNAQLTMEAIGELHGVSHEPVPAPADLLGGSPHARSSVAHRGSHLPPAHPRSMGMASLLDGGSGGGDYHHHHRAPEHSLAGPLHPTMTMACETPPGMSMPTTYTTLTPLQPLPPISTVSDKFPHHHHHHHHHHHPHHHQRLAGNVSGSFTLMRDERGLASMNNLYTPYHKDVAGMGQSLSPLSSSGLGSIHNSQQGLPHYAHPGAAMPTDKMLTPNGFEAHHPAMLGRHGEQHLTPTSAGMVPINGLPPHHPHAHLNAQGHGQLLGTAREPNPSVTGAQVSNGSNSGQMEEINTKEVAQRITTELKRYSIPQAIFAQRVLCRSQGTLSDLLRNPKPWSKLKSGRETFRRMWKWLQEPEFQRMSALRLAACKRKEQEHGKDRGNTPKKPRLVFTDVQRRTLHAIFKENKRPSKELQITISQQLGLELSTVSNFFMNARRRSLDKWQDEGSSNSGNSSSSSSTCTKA
Sequence of Bile acid receptor (Homo sapiens) (Q96RI1 whole entry, looked up): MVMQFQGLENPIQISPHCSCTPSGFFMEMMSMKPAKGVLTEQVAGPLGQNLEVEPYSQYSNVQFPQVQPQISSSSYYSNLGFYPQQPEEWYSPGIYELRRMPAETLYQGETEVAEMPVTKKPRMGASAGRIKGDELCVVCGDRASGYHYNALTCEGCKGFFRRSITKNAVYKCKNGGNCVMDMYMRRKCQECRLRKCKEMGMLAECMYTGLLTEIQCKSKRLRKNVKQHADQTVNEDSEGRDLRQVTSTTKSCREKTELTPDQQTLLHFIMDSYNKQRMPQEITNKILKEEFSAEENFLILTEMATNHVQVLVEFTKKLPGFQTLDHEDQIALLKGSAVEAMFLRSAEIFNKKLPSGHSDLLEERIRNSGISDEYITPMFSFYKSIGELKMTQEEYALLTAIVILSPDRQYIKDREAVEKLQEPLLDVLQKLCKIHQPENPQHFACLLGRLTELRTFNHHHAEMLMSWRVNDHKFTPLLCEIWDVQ

For `CCOc1nc(C(Cl)(Cl)Cl)ns1`, the molecule was called inactive in experiment [1], in experiment [2], in experiment [3], in experiment [4], in experiment [5] and in experiment [6]. For the same molecule, the call in [7], in experiment [8], in experiment [9], in experiment [10], in [11] and in experiment [12] was inactive. The molecule was called inactive in [13], in [14], in experiment [15], in [16], in experiment [17] and in [18].

Take `O=C1C2CC=CCC2C(=O)N1SC(Cl)(Cl)Cl` (centres undefined): the result in experiment [1], in experiment [2], in experiment [3], in experiment [4], in experiment [5] and in [6] was inactive. In addition, the molecule was classed as inactive in experiment [7], in experiment [8], in experiment [9], in [10], in experiment [11] and in experiment [12]. The result in experiment [13], in experiment [14], in [15], in experiment [16], in experiment [17] and in [18] was inactive.

By AC50 is commonly meant the concentration giving half of the maximal activity seen. With `CCNP(=S)(OC)O/C(C)=C/C(=O)OC(C)C` (centres undefined), the molecule was called inactive in [1], in [2], in experiment [3], in experiment [4], in experiment [5] and in experiment [7]. Also, the outcome in [8], in experiment [9], in experiment [10], in experiment [11], in experiment [19] and in [12] was inactive. The call in experiment [13], in experiment [14], in [15], in [16], in experiment [17] and in experiment [18] was inactive. The AC50 in [6] is 13.4 µM (active).

`CC(C)=CC1C(C(=O)OCc2coc(Cc3ccccc3)c2)C1(C)C` (centres undefined): the molecule was called inactive in experiment [1], in experiment [2], in experiment [3], in experiment [5], in [7] and in experiment [8]. For the same molecule, the result in [9], in experiment [10], in experiment [11], in [20], in experiment [19] and in experiment [12] was inactive. Moreover, the call in [13], in experiment [14], in experiment [15], in experiment [16] and in experiment [17] was inactive. Moreover, the AC50 in [6] is 13.1 µM (active); in experiment [18], 50 µM (active).

These data come from PubChem BioAssay (EPA / NIEHS).
